Measurements: ChEMBL document CHEMBL3988442, “University of Dundee, Small-Polar-MMV Screening Library” (2021)
Measured potencies and affinities stand elsewhere.

The compounds below were run against Protein translocase subunit SecA (Escherichia coli (strain K12)) (UniProt P10408) (assay: Assay to Identify E. coli SecA ATPase Inhibitors). Settings: 30 µM.
Format: functional
Design: scale not given: direction of the effect not stated beside the values

Chain of Protein translocase subunit SecA (Escherichia coli (strain K12)) (P10408 whole entry): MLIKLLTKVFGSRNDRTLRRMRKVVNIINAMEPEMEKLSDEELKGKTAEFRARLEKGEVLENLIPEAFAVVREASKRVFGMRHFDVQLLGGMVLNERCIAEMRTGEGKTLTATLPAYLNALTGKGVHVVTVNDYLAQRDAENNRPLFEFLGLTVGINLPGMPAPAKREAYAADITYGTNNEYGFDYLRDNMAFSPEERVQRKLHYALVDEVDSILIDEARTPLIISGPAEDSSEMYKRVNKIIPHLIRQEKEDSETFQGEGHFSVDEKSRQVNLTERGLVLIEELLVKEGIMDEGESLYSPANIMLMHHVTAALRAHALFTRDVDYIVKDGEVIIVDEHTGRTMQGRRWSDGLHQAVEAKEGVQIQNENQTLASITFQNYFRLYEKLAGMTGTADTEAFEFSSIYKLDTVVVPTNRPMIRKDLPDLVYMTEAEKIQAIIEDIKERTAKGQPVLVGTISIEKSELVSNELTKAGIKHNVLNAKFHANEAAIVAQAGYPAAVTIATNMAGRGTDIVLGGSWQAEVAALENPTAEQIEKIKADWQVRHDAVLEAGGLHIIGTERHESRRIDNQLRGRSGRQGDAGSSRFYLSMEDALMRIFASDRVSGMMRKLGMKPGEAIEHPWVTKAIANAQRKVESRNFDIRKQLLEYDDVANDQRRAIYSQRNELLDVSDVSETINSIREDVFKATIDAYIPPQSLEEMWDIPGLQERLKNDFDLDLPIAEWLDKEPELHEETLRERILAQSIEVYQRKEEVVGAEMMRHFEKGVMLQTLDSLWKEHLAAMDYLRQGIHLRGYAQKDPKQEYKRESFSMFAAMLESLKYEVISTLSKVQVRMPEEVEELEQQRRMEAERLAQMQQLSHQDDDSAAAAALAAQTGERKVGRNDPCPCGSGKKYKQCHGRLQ

| SMILES | Percent Effect [%] |
| --- | --- |
| COCC1CC2(CCN(C(=O)c3cccn3C)CC2)CN1C(C)C (stereo not drawn) | -2.49 |
| CCN(Cc1cccc(Cl)c1)Cn1nc(C)c2c(C)onc2c1=O | -8.55 |
| CC(C)c1nc(CC(=O)Nc2nc(CN3CCCCCC3)cs2)cs1 | -2.6 |
| COc1cccc(CN(C)S(=O)(=O)N2CCOCC2)c1 | -1.1 |
| Cc1nn(C)c(N(C)C)c1CNCc1cccc(OCCN(C)C)c1 | -0.484 |
| Cc1ccc(CNC(=O)CCSCc2csc(C)n2)cn1 | -2.98 |
| CCO[C@@H]1CC[C@H]2[C@H]1OCCN2C(=O)C1CCOCC1 | -5.85 |
| CCC1CCCCN1C(=O)c1ccc2[nH]nnc2c1 (stereo not drawn) | 0.483 |
| FC(F)(F)C1CCCn2c(CNCc3ccsc3)nnc21 (stereo not drawn) | -2.76 |
| CCC1(CC)Cc2ccccc2-c2nc(NCCO)[nH]c(=O)c21 | -5.77 |
| Cc1nc(C)n(CC2CCCCN2CCC(=O)Nc2cc(C)on2)n1 (stereo not drawn) | -3.16 |
| Cc1nc(C)n(CC2CN(CC(=O)Nc3nccs3)CCO2)n1 (stereo not drawn) | -0.715 |
| CC(NC(=O)NCCOc1ccc(F)c(F)c1)c1nncn1C (stereo not drawn) | -3.44 |
| COCCNc1nc(C2CCCC2)nc2c1CCNCC2 | -0.492 |
| Cc1ccc(CNS(=O)(=O)CC2=NC(=O)n3cccc3C2=O)cc1 | 0.952 |
| CCS(=O)(=O)N(C)C(=O)c1cc(C)n(-c2cccc(OC)c2)c1C | -6.4 |
| Cn1ncc2c(=O)[nH]c(CN(Cc3ccco3)C3CCCC3)nc21 | -5.65 |
| O=C(CS(=O)(=O)CC1CCCCC1)NC1CCCCNC1=O (stereo not drawn) | -5.08 |
| CC(N(C)Cc1nc2c(cnn2C)c(=O)[nH]1)C(C)(C)C (stereo not drawn) | -4.87 |
| CC(C)c1nc(C2CCCN2C(=O)c2nccnc2N)no1 (stereo not drawn) | -6.3 |

| SMILES | Percent Effect [%] |
| --- | --- |
| O=C1CC(N(C(=O)c2ccc3c(c2)CCC3)C2CC2)C(=O)N1 (stereo not drawn) | -3.91 |
| CCn1cnnc1CNC(=O)N1CCC(Cc2cccnc2)CC1 | -2.15 |
| CC(NC(=O)NCc1cccc(N2CCCC2=O)c1)c1ccccc1 (stereo not drawn) | -2.62 |
| O=C1N(c2ccc(F)cc2)Cc2nc(=O)n(Cc3cccc(Cl)c3)n21 | 0.397 |
| Cc1noc2nc(C3CCN(Cc4cccnc4)CC3)cc(C(F)F)c12 | -3.07 |
| CCOc1cccc(C(=O)NCCC(=O)Nc2ccncc2)c1 | -1.91 |
| O=S(=O)(Cc1ccccc1F)NCCN1CCOCC1 | -4.08 |
| O=C(NCCc1ccccc1)C1CCC(Cn2cnnn2)CC1 (stereo not drawn) | -0.876 |
| CC(C)c1nnc2n1CCN(Cc1csc(CC(=O)N(C)C)n1)C2 | 2.63 |
| Cc1cc(C)n(CC2CCCN2C(=O)CCc2cscn2)n1 (stereo not drawn) | -2.42 |
| CC(=O)N1CCC(C(=O)N(C)[C@@H]2CCC[C@@H](N3CCCC3)[C@@H]2O)CC1 | -6.98 |
| N#Cc1ccc(OCCCN2CCc3cncnc3C2)cc1 | -5.04 |
| Cc1cnn(CCNCC(=O)NCCOc2ccccc2)c1 | 0.828 |
| CC(CCN1CCn2nc(CNC(=O)N(C)C)cc2C1)c1ccccc1 (stereo not drawn) | -0.0552 |
| COc1ccc(CN(C)Cc2nc3c(cnn3C)c(=O)[nH]2)cc1OC | -1.17 |
| CCOC(=O)C1CCCN(c2ccc(-c3nc(C)no3)cn2)C1 (stereo not drawn) | -4.99 |
| CC1Cc2ccccc2N1Cc1occc1C(=O)OCC(N)=O (stereo not drawn) | -4.31 |
| CC(C)Oc1ccccc1CNC(=O)N1CCC(n2cncn2)CC1 | -9.7 |
| COCC(O)CN(C)C(=O)NC1CCN(Cc2ccccn2)CC1 (stereo not drawn) | -2.64 |

These compounds were tested against T1, Ubiquitin-activating enzyme e1, putative (Leishmania donovani (strain BPK282A1)) (UniProt E9BSI1) (assay: Leishmania donovani Ubiquitin Activating Enzyme (LdE1)). Settings: 30 µM.
T1 sequence (whole entry): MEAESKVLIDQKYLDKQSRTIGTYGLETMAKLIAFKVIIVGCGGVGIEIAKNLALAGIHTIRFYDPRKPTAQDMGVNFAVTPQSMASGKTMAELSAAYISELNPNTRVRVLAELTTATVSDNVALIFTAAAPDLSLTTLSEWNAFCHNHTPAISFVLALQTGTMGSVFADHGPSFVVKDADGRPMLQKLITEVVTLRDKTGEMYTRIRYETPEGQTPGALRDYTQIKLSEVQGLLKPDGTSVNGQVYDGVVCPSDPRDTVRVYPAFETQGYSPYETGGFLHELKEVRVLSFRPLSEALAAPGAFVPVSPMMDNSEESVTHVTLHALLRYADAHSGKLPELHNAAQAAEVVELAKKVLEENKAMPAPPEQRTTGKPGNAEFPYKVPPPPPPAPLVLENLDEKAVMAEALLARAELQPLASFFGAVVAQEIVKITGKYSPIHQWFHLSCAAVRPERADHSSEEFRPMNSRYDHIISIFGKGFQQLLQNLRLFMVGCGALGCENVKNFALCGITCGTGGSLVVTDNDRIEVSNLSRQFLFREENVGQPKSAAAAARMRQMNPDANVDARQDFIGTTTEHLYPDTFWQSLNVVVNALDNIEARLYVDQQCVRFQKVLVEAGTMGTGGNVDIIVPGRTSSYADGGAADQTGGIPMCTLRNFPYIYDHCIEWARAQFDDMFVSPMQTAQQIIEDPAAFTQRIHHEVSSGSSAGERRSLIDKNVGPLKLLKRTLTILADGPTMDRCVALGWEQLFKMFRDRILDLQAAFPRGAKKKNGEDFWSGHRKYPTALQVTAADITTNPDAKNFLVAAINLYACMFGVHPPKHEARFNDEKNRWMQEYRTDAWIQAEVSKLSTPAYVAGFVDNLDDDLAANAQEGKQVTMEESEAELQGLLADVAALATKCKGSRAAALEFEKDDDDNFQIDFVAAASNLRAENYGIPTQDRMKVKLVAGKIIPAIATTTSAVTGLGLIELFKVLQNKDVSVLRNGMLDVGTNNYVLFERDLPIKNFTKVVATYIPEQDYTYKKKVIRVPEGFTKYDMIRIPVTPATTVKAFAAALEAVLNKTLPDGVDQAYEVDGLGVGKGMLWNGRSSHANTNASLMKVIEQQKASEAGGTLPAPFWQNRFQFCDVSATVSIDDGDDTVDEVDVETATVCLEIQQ
Format: functional
Design: scale not given: direction of the effect not stated beside the values

| SMILES | Percent Effect [%] |
| --- | --- |
| COCC1CC2(CCN(C(=O)c3cccn3C)CC2)CN1C(C)C (stereo not drawn) | -13.5 |
| CCN(Cc1cccc(Cl)c1)Cn1nc(C)c2c(C)onc2c1=O | 8.11 |
| CC(C)c1nc(CC(=O)Nc2nc(CN3CCCCCC3)cs2)cs1 | -15.6 |
| COc1cccc(CN(C)S(=O)(=O)N2CCOCC2)c1 | 13.2 |
| Cc1nn(C)c(N(C)C)c1CNCc1cccc(OCCN(C)C)c1 | 15.8 |
| Cc1ccc(CNC(=O)CCSCc2csc(C)n2)cn1 | 17.7 |
| CCO[C@@H]1CC[C@H]2[C@H]1OCCN2C(=O)C1CCOCC1 | 21.6 |
| CCC1CCCCN1C(=O)c1ccc2[nH]nnc2c1 (stereo not drawn) | 0 |
| FC(F)(F)C1CCCn2c(CNCc3ccsc3)nnc21 (stereo not drawn) | 2.67 |
| CCC1(CC)Cc2ccccc2-c2nc(NCCO)[nH]c(=O)c21 | 10.5 |
| Cc1nc(C)n(CC2CCCCN2CCC(=O)Nc2cc(C)on2)n1 (stereo not drawn) | 6.33 |
| Cc1nc(C)n(CC2CN(CC(=O)Nc3nccs3)CCO2)n1 (stereo not drawn) | 1.39 |
| CC(NC(=O)NCCOc1ccc(F)c(F)c1)c1nncn1C (stereo not drawn) | 5.2 |
| COCCNc1nc(C2CCCC2)nc2c1CCNCC2 | -2.7 |
| Cc1ccc(CNS(=O)(=O)CC2=NC(=O)n3cccc3C2=O)cc1 | -9.33 |
| CCS(=O)(=O)N(C)C(=O)c1cc(C)n(-c2cccc(OC)c2)c1C | 20.2 |
| Cn1ncc2c(=O)[nH]c(CN(Cc3ccco3)C3CCCC3)nc21 | 23.4 |
| O=C(CS(=O)(=O)CC1CCCCC1)NC1CCCCNC1=O (stereo not drawn) | 2.6 |
| CC(N(C)Cc1nc2c(cnn2C)c(=O)[nH]1)C(C)(C)C (stereo not drawn) | 13.5 |
| CC(C)c1nc(C2CCCN2C(=O)c2nccnc2N)no1 (stereo not drawn) | 16.2 |

| SMILES | Percent Effect [%] |
| --- | --- |
| O=C1CC(N(C(=O)c2ccc3c(c2)CCC3)C2CC2)C(=O)N1 (stereo not drawn) | 7.59 |
| CCn1cnnc1CNC(=O)N1CCC(Cc2cccnc2)CC1 | -2.6 |
| CC(NC(=O)NCc1cccc(N2CCCC2=O)c1)c1ccccc1 (stereo not drawn) | 7.79 |
| O=C1N(c2ccc(F)cc2)Cc2nc(=O)n(Cc3cccc(Cl)c3)n21 | -4 |
| Cc1noc2nc(C3CCN(Cc4cccnc4)CC3)cc(C(F)F)c12 | 1.35 |
| CCOc1cccc(C(=O)NCCC(=O)Nc2ccncc2)c1 | -5.26 |
| O=S(=O)(Cc1ccccc1F)NCCN1CCOCC1 | 8 |
| O=C(NCCc1ccccc1)C1CCC(Cn2cnnn2)CC1 (stereo not drawn) | -4 |
| CC(C)c1nnc2n1CCN(Cc1csc(CC(=O)N(C)C)n1)C2 | 18.4 |
| Cc1cc(C)n(CC2CCCN2C(=O)CCc2cscn2)n1 (stereo not drawn) | -5.26 |
| CC(=O)N1CCC(C(=O)N(C)[C@@H]2CCC[C@@H](N3CCCC3)[C@@H]2O)CC1 | 20.3 |
| N#Cc1ccc(OCCCN2CCc3cncnc3C2)cc1 | 5.06 |
| Cc1cnn(CCNCC(=O)NCCOc2ccccc2)c1 | 21.1 |
| CC(CCN1CCn2nc(CNC(=O)N(C)C)cc2C1)c1ccccc1 (stereo not drawn) | 5.41 |
| COc1ccc(CN(C)Cc2nc3c(cnn3C)c(=O)[nH]2)cc1OC | 13.9 |
| CCOC(=O)C1CCCN(c2ccc(-c3nc(C)no3)cn2)C1 (stereo not drawn) | 8 |
| CC1Cc2ccccc2N1Cc1occc1C(=O)OCC(N)=O (stereo not drawn) | 11 |
| CC(C)Oc1ccccc1CNC(=O)N1CCC(n2cncn2)CC1 | 11.4 |
| COCC(O)CN(C)C(=O)NC1CCN(Cc2ccccn2)CC1 (stereo not drawn) | 28.6 |
